Compounds with a hit are over-represented: about 19% of the library has one in this group of screens.
IL1B secr inh – qHTS for Inhibitors of Inflammasome Signaling: IL-1-beta AlphaLISA Primary Screen; THP-1 LPS/ATP IL-1B secretion, AlphaLISA, 16 h; active compounds read low; 360,000 compounds, 4.7% hits; activity change, % at 57.5 µM; in the data active = activity change below about -50%; inconclusive = mostly about -30% to -49%
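THP-1 cells pretreated 1 hr with compounds (up to 57.5 uM final), then stimulated with LPS (250 ng/mL final) plus ATP (1.25 mM final); secreted IL-1B measured by AlphaLISA after 16 hr, decreased signal indicating inhibition.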
TDP1 cell CPT – qHTS for Inhibitors of human tyrosyl-DNA phosphodiesterase 1 (TDP1): qHTS in cells in presence of CPT; chicken DT40 Tdp1-/-;hTDP1 cells + 20 nM CPT, ATP luminescence, 48 h; Potency, µM (top dose mostly 46.2 µM), actives largely listed as inhibitors; 420,000 compounds, 12% hits; also: nearly all actives have a fitted effect of over 55% in size
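Cell growth measured by CellTiter-Glo luminescence after a minimum 48 h, 37 C compound exposure with 20 nM CPT in Tdp1-knockout DT40 cells stably expressing hTDP1, seeded 400/well; qHTS titration format.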
HT1080 IDH1KD tx – qHTS for induction of synthetic lethality in tumor cells producing 2HG: qHTS for the HT-1080-IDH1KD cell line; HT-1080 IDH1 knockdown viability, ATP luminescence, 48 h; Potency, µM (series often up to 46.1 µM), most hits filed as cytotoxic; 360,000 compounds, 2% hits; AID 686971, 2013
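Cytotoxicity counter-line: IDH1KD HT-1080, 48 h, CellTiter-Glo. Curves classed by r2, magnitude and activity.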
HT1080-NT tox – qHTS for induction of synthetic lethality in tumor cells producing 2HG: qHTS for the HT-1080-NT fibrosarcoma cell line; HT-1080-NT fibrosarcoma viability, CellTiter-Glo ATP luminescence, 48 h; Potency, µM (titrated, usually from 46.1 µM), hits mostly cytotoxic; 360,000 compounds, 1.6% hits; AID 686970, 2013;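 also: NT is the 2HG producing partner of a matched IDH1 knockdown line; nearly all actives have a fitted effect of over 55% in size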
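Fibrosarcoma NT cells, 750 per well in 5% FBS RPMI, were exposed to compound for 48 hours. Viability: CellTiter-Glo luminescence.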
TDP1 cell noCPT – qHTS for Inhibitors of human tyrosyl-DNA phosphodiesterase 1 (TDP1): qHTS in cells in absence of CPT. 420,000 compounds, 15% hits. DT40 Tdp1-/- hTDP1 cells, no CPT, ATP luminescence, 48 h. Potency, µM (doses to about 46.2 µM), actives largely listed as inhibitors; also: nearly all actives have a fitted effect of over 55% in size
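Growth kinetics read by CellTiter-Glo luminescence after ≥48 hr at 37 °C. Cells: DT40 Tdp1-/- stably carrying human TDP1, 400 per well, compound exposure in the absence of CPT (DMSO vehicle).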
A number is an active result; 0 = inactive; ? = inconclusive; - = no result given. Unless noted, calls follow the shape of the dose curve; as a rule, active = well fitted curve in the direction sought with a large enough effect; inconclusive = small, poorly fitted or top-dose-only effect, or another doubt; inactive = no such curve, though single readings can be large; an effect the other way counts as inactive or inconclusive.

SMILES	IL1B secr inh	TDP1 cell CPT	HT1080 IDH1KD tx	HT1080-NT tox	TDP1 cell noCPT
Cc1ncoc1C(=O)N1CCCC(C(=O)c2ccc(C(F)(F)F)cc2)C1 (stereo unspecified)	0	0	0	0	?
CC1CC(C)CN(C(=O)CCc2ccccc2)C1 (stereo unspecified)	0	0	0	0	0
CN1C(=O)c2ccccc2Sc2ccc(NC(=O)COc3ccccc3)cc21	-	4.1µM	-	-	2.9µM
COc1cc(SC)ccc1C(=O)Nc1ccc(S(=O)(=O)Nc2nccc(C)n2)cc1	-	23µM	-	-	?
COc1cc(/C=N/N=C(/N)c2nonc2N)cc(Br)c1OCc1ccccc1C	0	?	?	?	?
CCOC(=O)c1cc(C)n(CC2CCC(C(=O)Nc3ccccc3OC)CC2)c1C (stereo unspecified)	-	18µM	-	-	?
Cc1ccccc1NC(=O)COC(=O)c1ccc(S(C)(=O)=O)c([N+](=O)[O-])c1	-96	2.5µM	10µM	?	4µM
CCN(C(=O)CCCC(=O)N(CC)c1ccccc1)c1ccccc1	0	0	0	0	0
COc1cc2nc(N3CCCN(C)CC3)nc(NC3CCN(C)CC3)c2cc1OC	-	13µM	0	0	18µM
Cc1cccc(/C=C/c2onc(C)c2S(=O)(=O)N2CCC(C(=O)N3CCCCCC3)CC2)c1	?	?	0	0	23µM
Cc1nc([N+](=O)[O-])cn1CC(O)c1ccc(F)cc1 (stereo unspecified)	0	0	0	0	0
O=C(c1cc(F)ccc1F)C1CCCN(Cc2cccn2-c2ccccn2)C1 (stereo unspecified)	?	?	0	0	?
CCOc1ccc(NC(=O)CN(C)C(=O)c2cc(-c3ccco3)nc3ccccc23)cc1OCC	0	18µM	0	0	18µM
Cc1cc(C)c(S(=O)(=O)Nc2cnc3ccccc3c2)c(C)c1	-73	?	0	0	?
CCN(CC)S(=O)(=O)c1ccc(/C=C/C(=O)NC2CCCCC2)cc1	0	?	0	0	?
COc1cc(OC)c2c(-c3ccccc3)cc(=O)oc2c1C(CCN1CCN(c2ccccc2)CC1)c1ccc(N(C)C)cc1 (stereo unspecified)	0	15µM	0	0	23µM
COc1ccc(-c2cc(=O)oc3c4c(ccc23)OCN(Cc2ccccc2)C4)cc1	-	18.4µM	-	-	?
CCC(c1nnnn1-c1ccc2c(c1)OCCO2)N1CCN(c2ncccc2C(F)(F)F)CC1 (stereo unspecified)	0	?	?	0	18.4µM
O=[N+]([O-])c1ccc(Nc2ccc(Cl)cc2)nc1	-57	0	?	0	0
CCSc1nc2sc3c(c2c(=O)n1-c1ccccc1C)CCN(C)C3	0	?	0	0	29µM
S=C(NNC(=S)Nc1ccccc1)Nc1ccccc1	?	3.7µM	0	0	3.3µM
C=CC(=O)Nc1cccc(Oc2ccnc3[nH]ccc23)c1	0	?	0	0	?
O=C(CSc1nnc(SCc2cccc3ccccc23)s1)N/N=C/c1c[nH]c2ccccc12	0	?	?	0	16µM
CN(C[C@H](c1ccccc1)N(C[C@H](Cc1ccccc1)N(CCc1ccccc1)N=O)N=O)N=O	0	18µM	0	0	?
Cc1ccccc1CSc1nc2cccnc2n1Cc1ccc(C(=O)NCCc2cccs2)cc1	-	13µM	-	-	16.4µM
SMILES	IL1B secr inh	TDP1 cell CPT	HT1080 IDH1KD tx	HT1080-NT tox	TDP1 cell noCPT
C#CC[N+]1(CC#Cc2ccc(C)cc2)CCCCC1	0	2.3µM	0	?	3.3µM
Nc1nc(NCCN2CCOCC2)nc(NCc2ccccc2)c1[N+](=O)[O-]	0	?	0	0	18µM
CC(C)(C)n1nnnc1SCC(=O)Nc1nn(-c2ccccc2)nc1C(N)=O	0	0	0	0	0
Cc1ccc(CNC(=O)C2CCCN(c3ncnc4c3nc3n4CCCCC3)C2)cc1 (stereo unspecified)	0	?	0	0	9.2µM
CCN(CC)C(=O)c1ccc(-c2nnc(Nc3ccc(C(=O)N(C)C)cc3)c3ccccc23)cc1	?	?	0	0	16µM
Oc1ccccc1-n1nc2ccc3nonc3c2n1	0	0	0	0	0
COc1ccc(NS(=O)(=O)c2c(C)nc3scc(C)n3c2=O)cc1	-	0	-	-	?
Cc1cnc(NS(=O)(=O)c2ccc(N)cc2)nc1-c1ccccc1O	0	0	0	0	0

Bioassay records (PubChem BioAssay)
